# Assay results reported in the supplement of paper PMC3545927.
# The list shows a part of the results. How many sequences the whole screen found active is unknown.
# B1: HC85 (peptide)
# chain: CAVVCISMSYAGNASASA
# B2: FS-1451 (peptide)
# chain: CAEPHRARRGAGNASASA
# B3: FS-850 (peptide)
# chain: CAQRRRARRGAGNASASA
# B4: FS-1060 (peptide)
# chain: CARGCRARRGAGNASASA
# B5: HC2482 (peptide)
# chain: CAQTPCSAHLAGNASASA
# B6: HC2574 (peptide)
# chain: CASTPCSAHKAGNASASA
# B7: HC1391 (peptide)
# chain: CATSRSACQRAGNASASA
# B8: FS-1948 (peptide)
# chain: CARFKRKLPKAGNASASA
# B9: FS-1067 (peptide)
# chain: CARPGRKDRRAGNASASA
# B10: FS-2268 (peptide)
# chain: CARKKRKSPKAGNASASA
# B11: FS-2474 (peptide)
# chain: CATTKRDAGKAGNASASA
# B12: FS-2259 (peptide)
# chain: CARFKRAAGKAGNASASA
# B13: FS-2029 (peptide)
# chain: CARICRDIPKAGNASASA
# B14: FS-2811 (peptide)
# chain: CARSKRIAGKAGNASASA
# B15: FS-2553 (peptide)
# chain: CARFKRKDRMAGNASASA
# B16: FS-2003 (peptide)
# chain: CAREGRDGPKAGNASASA
# B17: HC1454 (peptide)
# chain: CAVRVCEKMAAGNASASA
# B18: HC2085 (peptide)
# chain: CAVVCCSMSLAGNASASA
# B19: HC482 (peptide)
# chain: CAACNWTRGEAGNASASA
# B20: HC57 (peptide)
# chain: CATTPYSGSWAGNASASA
# B21: HC2092 (peptide)
# chain: CAVVCCSMSEAGNASASA
# B22: HC286 (peptide)
# chain: CAGKLPATQLAGNASASA
# B23: HC1397 (peptide)
# chain: CATFDRLQVLAGNASASA
# B24: FS-2249 (peptide)
# chain: CAQEKRSVFQAGNASASA
# B25: FS-3154 (peptide)
# chain: CARFKRAIFQAGNASASA
# B26: FS-1891 (peptide)
# chain: CARFKRDPNQAGNASASA
# B27: FS-2489 (peptide)
# chain: CARFKRLADMAGNASASA
# B28: FS-2414 (peptide)
# chain: CARFKKLADMAGNASASA
# B29: HC684 (peptide)
# chain: CALTGRDKNQAGNASASA
# B30: FS-3088 (peptide)
# chain: CARSNRFSWMAGNASASA
# B31: FS-2129 (peptide)
# chain: CARAQRSPQQAGNASASA
# B32: FS-2488 (peptide)
# chain: CARFKRLACMAGNASASA
# B33: FS-2662 (peptide)
# chain: CARFERAIGPAGNASASA
# B34: FS-2610 (peptide)
# chain: CARSWRLACEAGNASASA
# B35: HC391 (peptide)
# chain: CAPLTDFDQGAGNASASA
# B36: HC338 (peptide)
# chain: CAVLAGIAYFAGNASASA
# B37: HC1975 (peptide)
# chain: CAEHTTPCSGAGNASASA
# B38: HC1849 (peptide)
# chain: CATYPCSGSWAGNASASA
# B39: FS-1844 (peptide)
# chain: CARYRRVITVAGNASASA
# B40: FS-1942 (peptide)
# chain: CARYRRHGTHAGNASASA
# B41: FS-2321 (peptide)
# chain: CARYRRWMKNAGNASASA
# B42: FS-2715 (peptide)
# chain: CARLRRLAEGAGNASASA
# B43: FS-1980 (peptide)
# chain: CARYRRVAEGAGNASASA
# B44: FS-2442 (peptide)
# chain: CARPWRPAEGAGNASASA
# B45: FS-1810 (peptide)
# chain: CARYRRGFIHAGNASASA
# Target: furin, P09958
# Sequence (P09958 whole entry): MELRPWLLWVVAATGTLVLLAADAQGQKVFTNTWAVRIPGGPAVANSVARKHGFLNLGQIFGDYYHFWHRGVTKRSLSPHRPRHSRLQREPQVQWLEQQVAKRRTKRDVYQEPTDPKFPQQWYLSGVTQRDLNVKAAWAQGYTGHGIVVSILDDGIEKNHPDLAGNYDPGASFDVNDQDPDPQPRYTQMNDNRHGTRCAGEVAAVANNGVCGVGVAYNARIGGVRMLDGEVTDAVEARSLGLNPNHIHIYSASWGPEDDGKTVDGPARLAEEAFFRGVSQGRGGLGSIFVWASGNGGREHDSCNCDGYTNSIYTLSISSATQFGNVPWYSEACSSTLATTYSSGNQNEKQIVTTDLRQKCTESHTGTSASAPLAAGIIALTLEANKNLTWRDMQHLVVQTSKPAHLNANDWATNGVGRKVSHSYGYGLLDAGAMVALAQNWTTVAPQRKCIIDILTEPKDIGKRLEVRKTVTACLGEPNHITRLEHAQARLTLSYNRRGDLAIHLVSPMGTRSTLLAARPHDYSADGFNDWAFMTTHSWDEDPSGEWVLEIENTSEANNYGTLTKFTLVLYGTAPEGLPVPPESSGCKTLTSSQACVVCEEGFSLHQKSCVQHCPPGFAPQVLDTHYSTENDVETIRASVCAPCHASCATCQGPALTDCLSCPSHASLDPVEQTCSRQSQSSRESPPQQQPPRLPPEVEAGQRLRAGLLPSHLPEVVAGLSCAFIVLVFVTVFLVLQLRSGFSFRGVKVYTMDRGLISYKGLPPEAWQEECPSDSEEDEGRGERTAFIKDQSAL
# Test: furin cleavage Z-score vs untreated control; higher = more cleavage, active = 3.5 or more, inactive = 1 or less, 8 variable residues between constant flanks
# In short: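 Abundance of DNA freed from bead-bound 8-mer peptide–cDNA fusions by purified furin was measured as sequencing read counts after PCR adapter tagging. Cutting ran 7.5, 15 or 30 min in 0.01 ml of 50 mM HEPES pH 7.5 with CaCl2 and NaCl at 1:10 enzyme:substrate. The cleavage Z-score expresses these log counts against furin-free reactions after lowess adjustment and median absolute deviation scaling.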
Sequence,furin cleavage Z-score (7.5 min),furin cleavage Z-score (15 min),furin cleavage Z-score (30 min)
B1,-1.62 (inactive),-2.02 (inactive),-0.461 (inactive)
B2,5.81 (active),5.59 (active),6.2 (active)
B3,2.4,2.13,0.325 (inactive)
B4,3.97 (active),3.87 (active),2.93
B5,-0.0432 (inactive),0.702 (inactive),2.39
B6,-0.715 (inactive),0.189 (inactive),-1.56 (inactive)
B7,0.0948 (inactive),0.314 (inactive),0.239 (inactive)
B8,0.844 (inactive),1.94,3.55 (active)
B9,0.778 (inactive),1.1,0.538 (inactive)
B10,0.83 (inactive),2.91,2.06
B11,-0.152 (inactive),-0.387 (inactive),0.96 (inactive)
B12,11.2 (active),12.2 (active),9.21 (active)
B13,3.76 (active),5.68 (active),4.88 (active)
B14,0.535 (inactive),-0.714 (inactive),0.638 (inactive)
B15,4.28 (active),3.52 (active),4.13 (active)
B16,0.305 (inactive),-0.0392 (inactive),-2.05 (inactive)
B17,-0.509 (inactive),-1.63 (inactive),-0.874 (inactive)
B18,-0.7 (inactive),-0.0853 (inactive),0.456 (inactive)
B19,0.0668 (inactive),0.0745 (inactive),-0.647 (inactive)
B20,-0.402 (inactive),-1.77 (inactive),-1.07 (inactive)
B21,0.169 (inactive),-0.137 (inactive),0.14 (inactive)
B22,-0.891 (inactive),0.888 (inactive),-0.728 (inactive)
B23,-1.63 (inactive),-1.93 (inactive),-0.453 (inactive)

Sequence,furin cleavage Z-score (7.5 min),furin cleavage Z-score (15 min),furin cleavage Z-score (30 min)
B24,-0.752 (inactive),1.01,0.632 (inactive)
B25,3.12,6.07 (active),9.35 (active)
B26,5.07 (active),6.2 (active),6.47 (active)
B27,2.25,3.3,4.96 (active)
B28,-1 (inactive),-2.01 (inactive),0.965 (inactive)
B29,-0.69 (inactive),-0.684 (inactive),-0.181 (inactive)
B30,1.34,0.175 (inactive),0.252 (inactive)
B31,-0.476 (inactive),0.539 (inactive),1.62
B32,1.67,1.17,4.11 (active)
B33,1.09,0.675 (inactive),1.32
B34,-1.13 (inactive),-1.31 (inactive),-0.906 (inactive)
B35,-0.36 (inactive),-0.0198 (inactive),-2.39 (inactive)
B36,-0.161 (inactive),0.738 (inactive),-0.272 (inactive)
B37,-1.73 (inactive),-1.12 (inactive),0.179 (inactive)
B38,-0.56 (inactive),-0.736 (inactive),-0.826 (inactive)
B39,-0.325 (inactive),-0.579 (inactive),0.939 (inactive)
B40,3.5,5.79 (active),6.5 (active)
B41,-1.37 (inactive),-0.188 (inactive),2.73
B42,-0.759 (inactive),-0.389 (inactive),-0.211 (inactive)
B43,3.4,4.71 (active),4.58 (active)
B44,-1.33 (inactive),-0.417 (inactive),0.551 (inactive)
B45,1.59,3.75 (active),4.82 (active)
